# Shown are actives, neighbours in structure and some others; about 19% of the full set was active somewhere.
# HT1080 IDH1KD tx – toxicity to HT-1080 IDH1 knockdown cells (counter line) | Potency, µM (doses to about 46.1 µM), for the others: at the highest dose activity, negative = toxicity, actives largely listed as cytotoxic | AID 686971 | HT-1080 IDH1 knockdown viability, ATP luminescence, 48 h | 2% of 360,000 active;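 further: potency means the concentration at half of the fitted maximal effect; 0% = DMSO wells and -100% = cell-free medium wells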
#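 Assay cells: HT-1080 with IDH1 knockdown, 750 per well, RPMI/5% FBS. Exposure: 48 h at 37 °C following 2 h pre-incubation. Read: CellTiter-Glo luminescence; fitted concentration-response, curve class assigned.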
# IL-1B inflam inh – inflammasome signaling inhibition, IL-1 beta readout. AID 743279. THP-1 LPS/ATP IL-1B secretion, AlphaLISA, 16 h; hits give low values. 4.7% of 360,000 active. activity change, % at 57.5 µM; in the data active means activity change below about -50%; inconclusive means mostly about -30% to -49%
#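 Secreted IL-1B measured by AlphaLISA bead assay after 16 h compound exposure of THP-1 cells; compounds (final up to 57.5 uM) added 1 h before LPS (250 ng/mL) and ATP (1.25 mM) stimulation; lower signal means less secretion.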
# TDP1 cell noCPT – qHTS for Inhibitors of human tyrosyl-DNA phosphodiesterase 1 (TDP1): qHTS in cells in absence of CPT; DT40 Tdp1-/- hTDP1 cells, no CPT, ATP luminescence, 48 h; 15% of 420,000 active; Potency, µM (series often up to 46.2 µM), for the others: at the highest dose activity change, negative = growth inhibition, most hits filed as inhibitors; further: potency means the concentration at half of the fitted maximal effect; nearly all actives have a fitted effect of over 55% in size
#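 Growth of hTDP1-complemented DT40 Tdp1-knockout cells is measured by ATP luminescence after at least 48 hr compound exposure at 37 °C, with DMSO substituting for the 20 nM CPT used in the parallel screen.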
# HT1080NT lethal – kills 2HG-producing HT-1080-NT fibrosarcoma cells. AID 686970. Potency, µM (top dose mostly 46.1 µM), for the others: at the top dose activity, negative = less viability, most hits filed as cytotoxic. 1.6% of 360,000 active. HT-1080-NT fibrosarcoma viability, CellTiter-Glo ATP luminescence, 48 h;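 further: NT is the 2HG producing partner of a matched IDH1 knockdown line; potency means the concentration at half of the fitted maximal effect; 0% = DMSO-treated cells and -100% = media-only wells without cells; nearly all actives have a fitted effect of over 55% in size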
#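 750 cells/well, RPMI + 5% FBS; 2 h settle, compound pin-transfer, 48 h at 37 degrees C. CellTiter-Glo 10 min RT, luminescence. Normalized to DMSO and media-only wells.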
# DT40 TDP1 CPT – growth inhibition of DT40 Tdp1-/-;hTDP1 cells with camptothecin (screen for TDP1 inhibitors); chicken DT40 Tdp1-/-;hTDP1 cells + 20 nM CPT, ATP luminescence, 48 h; Potency, µM (series often up to 46.2 µM), for the others: top-dose activity change, negative = growth inhibition, usual class: inhibitors; 12% of 420,000 active; further: potency means the concentration at half of the fitted maximal effect; nearly all actives have a fitted effect of over 55% in size
#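 Chicken DT40 Tdp1-/- cells stably complemented with human TDP1 were seeded at 400 cells/well in medium containing 20 nM camptothecin, exposed to pin-transferred compounds, and grown at 37 °C for at least 48 hr. Viability was read as ATP luminescence.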
# An asterisk follows results filed as active; u = inconclusive; x = no result given; [ ] = another dose, or the depositor's remark. Unless noted, the call rests on the fitted dose curve; in most records, active means well fitted curve in the direction sought with a large enough effect; inconclusive means small, poorly fitted or top-dose-only effect, or another doubt; inactive means no such curve, though single readings can be large; an effect the other way counts as inactive or inconclusive. Unless noted, on the % scale 0 is the no-effect control and ±100 the full control effect.
SMILES,HT1080 IDH1KD tx,IL-1B inflam inh,TDP1 cell noCPT,HT1080NT lethal,DT40 TDP1 CPT
C=C1Cc2c(Cl)cc3[nH]c4c5c3c2[C@@]2(O)[C@@H]1C[C@@H]2C(C)(C)O[C@H]5[C@@H]1CC[C@@]2(O)[C@@]35O[C@@H]3[C@@H](O)[C@@H](C(=O)O)O[C@H]5CC[C@]2(C)[C@@]41C,x,x,4.11µM*,x,5.8µM*
CCOc1ccc(C(=O)c2cn(Cc3ccccc3OC)c3cc4c(cc3c2=O)OCCO4)cc1,x,x,14.6µM*,x,u
Cc1ccc(S(=O)(=O)c2nnn3c2nc(N2CCC(C)CC2)c2cc(Cl)ccc23)cc1C,x,x,20.6µM*,x,u
CCCNC(=S)Nc1cccc(C(F)(F)F)c1,-4.0%,4.4,-17.0%,-5.8%,-5.8%
O=C(NCCOc1ccccc1)c1cc([N+](=O)[O-])ccc1N1CCOCC1,7.31µM*,-10.9,1.64µM*,u,1.84µM*
COc1ccc(-c2nn(C)c3sc(C(=O)N4CCOCC4)cc23)cc1OC,-0.5%,-19.9,u,2.0%,-17.0%
COc1ccccc1N1CCN(CC(=O)Nc2nccs2)CC1,15.3%,24.1,-14.8%,18.4%,7.3%
Cc1cc(C)nc(N2CCCC(C(=O)Nc3ccc4nc(C)c(C)nc4c3)C2)n1 (stereo not drawn),6.1%,-3.5,12.6µM*,2.4%,u
NC(=S)N/N=C/c1ccc(-c2ccc(SC(F)F)cc2)o1,u,-30.0,5.17µM*,u,3.66µM*
O=C(CN1CCN(Cc2ccccc2)CC1)Nc1ccc(Cl)cc1,-23.8%,-0.8,-13.5%,1.5%,10.5%
CCOc1ccc(NC(=O)c2ccccc2OC)cc1,-1.9%,3.9,-20.3%,0.7%,-5.9%
CCOC(=O)NC(=O)CSc1nc2ccc([N+](=O)[O-])cc2[nH]1,-0.9%,0.0,-0.2%,-1.6%,4.8%
COc1cc(CC(=O)Nc2nccs2)cc(OC)c1OC,-7.2%,13.6,-4.9%,-4.7%,-28.3%
Cc1cccc(OCC(=O)Nc2nc(-c3ccncc3)cs2)c1,4.5%,46.8,u,15.2%,-27.7%
COc1cccc(/C=N/NC(N)=S)c1OCc1ccccc1Cl,u,-14.3,4.11µM*,-0.2%,2.91µM*
CCOC(=O)c1cnc(-n2nc(C)cc2C)nc1NCCO,11.3%,-3.7,-16.8%,-0.3%,-12.1%
O=C(/C=C/c1ccc(Cl)cc1Cl)NC(=S)Nc1ccccn1,13.9%,-22.4,u,12.1%,-26.1%
O=C(CSc1nc2ccccc2nc1Cc1ccccc1)Nc1ccccc1C(F)(F)F,x,x,-12.3%,x,-22.9%
CCOC(=O)N1CCN(CC(=O)Nc2ccc(Oc3ccccc3)cc2)CC1,3.4%,-63.8*,u,10.5%,u
CS(=O)(=O)c1ccc(-c2cccc(NC(=O)c3ccco3)c2)nn1,8.1%,-7.8,18.4µM*,3.4%,u
CCCCCCCN1CCN=C1N(C)C,5.0%,-2.5,16.4µM*,1.9%,u
O=C(C1=C[C@@H](c2ccc(Br)cc2)C[C@@H](OCc2ccc(CO)cc2)O1)N1CCN(Cc2ccccc2)CC1,u,u,23.1µM*,-21.2%,u
CC(C)c1ccc(S(=O)(=O)N2CCN(C(=S)NCc3ccco3)CC2)cc1,-0.8%,0.0,u,-1.1%,14.6µM*
O=C(c1cnccn1)N1CCC2(CC1)CN(Cc1nccs1)C2,x,x,-18.6%,x,2.9%
COC(=O)c1ccc(Cn2nnc3c(=O)[nH]c(C4CCN(S(=O)(=O)c5cc(C)ccc5C)CC4)nc32)cc1,18.5%,17.5,u,3.0%,23.1µM*
SMILES,HT1080 IDH1KD tx,IL-1B inflam inh,TDP1 cell noCPT,HT1080NT lethal,DT40 TDP1 CPT
COc1ccc(C(=O)COC(=O)CCc2ccccc2)cc1,21.9%,15.1,19.6%,21.2%,-9.8%
COc1ccc(OCC(=O)N/N=C/c2ccc(O[C@@H]3O[C@H](CO)[C@@H](O)[C@H](O)[C@H]3O)cc2)cc1,1.64µM*,-12.2,-6.4%,u,-1.9%
Cc1ccccc1OCCC(=O)OCC(=O)N1CCN(S(=O)(=O)c2ccc(Cl)cc2)CC1,4.5%,12.2,-26.2%,0.4%,-12.0%
O=C(c1cccs1)N1C[C@H](O)[C@@H](n2cc(-c3ccc(F)cc3)nn2)C[C@@H]1c1ccccc1,1.9%,u,-8.9%,1.5%,-21.7%
C[C@@H]1C[C@@H]2[C@H]3CCC4=CC(=O)C=C[C@]4(C)[C@]3(F)[C@@H](O)C[C@@]2(C)[C@@]1(O)C(=O)CO,x,x,-25.3%,x,-17.2%
Cc1c(C)n(Cc2ccccc2)c2ccc(C(=O)NCCN3CCOCC3)cc12,-20.7%,6.8,-29.0%,-26.0%,u
CC(=O)c1ccc(-c2cnc3c(NC=O)cc(-c4ccc(S(C)(=O)=O)cc4)cn23)cc1,6.51µM*,-4.1,7.31µM*,u,8.2µM*
Cc1ccc(S(=O)(=O)N2CCCCC2CCNC(=O)C(=O)NCc2ccco2)cc1 (stereo not drawn),13µM*,-17.1,7.31µM*,u,13µM*
Cc1cc2nc(-c3ccc(SCc4ccc(C#N)cc4)nc3)[nH]c2cc1C,u,-11.9,23.1µM*,u,u
Cc1ccc(S(=O)(=O)Nc2cccc(C(=O)NCc3cccnc3)c2)cc1F,6.51µM*,16.4,4.61µM*,u,u
CCc1cc2cc(C)cc(C)c2nc1SCC(=O)N1CCN(C(=O)c2ccco2)CC1,-1.5%[9.24 µM],-54.2*,u,-0.1%,u
CC1CN(c2nc3ccccc3cc2-c2ccccc2)CC(C)O1 (stereo not drawn),-12.9%,34.2,u,-20.7%,u
CCN1C(=NCc2cccc(C(F)(F)F)c2)N[C@@H](c2cccc(C(F)(F)F)c2)C(C(=O)OC)=C1C,x,x,5.01µM*,x,4.47µM*
C[C@H](NC(=O)c1ccccc1Cl)C(=O)NCc1cccs1,3.1%,16.7,14.2%,4.7%,-4.4%
N#Cc1c(N2CCN(c3ccc([N+](=O)[O-])cc3)CC2)[n+](=O)c2ccc(Cl)cc2n1[O-],-1.4%,-1.8,1.16µM*,9.5%,0.461µM*
CCCCS(=O)(=O)N1CCN(S(=O)(=O)c2ccc(Cl)s2)CC1,24.0%,-29.2,2.1%,21.4%,-1.1%
COc1ccc(Cl)cc1NC(=O)CNc1ccccc1CN(C)C1CCCCC1,16.4µM*,-214.3*,u,u,u
Cc1c(/C=C(\C#N)C(=O)Nc2cccc(Cl)c2)c2ccccc2n1Cc1ccccc1,x,x,5.8µM*,x,u
Cc1ccc(-c2ccc(/C=N/NC(=O)Cc3nnc(N)s3)o2)cc1Cl,0.8%,0.0,-28.8%,4.8%,u
